In PubChem BioAssay (NCI) one finds growth data, which are given here for 18 molecules.

What all share (test): NCI-60 one-dose screen, 48 h (100 = growth as untreated, 0 = no growth, -100 = all killed)
Common to all, as to details: 10 µM unless noted

For test [1], the system named is T-47D breast.
Test [2] relates to BT-549 breast.
For test [3], the system named is MDA-MB-435 melanoma.
The test system of test [4] is SW-620 colon.
For test [5], the system named is MCF7 breast.
In test [6] the test system is HCT-116 colon.
In test [7] the test system is HCC-2998 colon.
Test [8] concerns KM12 colon.

Structures are written as SMILES. About 83,000 compounds went through this panel and 20% of them were active in at least one assay; those are over-represented in the sample as a whole.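 Results are percent growth after 48 hours of single-concentration exposure. 100 means growth as in untreated cells, lower positive values show inhibition; negative values down to -100 show cell death.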 Values without a mark were called inactive. Calls of active or inactive are those of the source. How the source made its calls: active means growth percent below 10; inactive means the rest.

Consider `Nc1nc(N)c2cc(Sc3cccc(C(F)(F)F)c3)ccc2n1`, for which the growth is 45% in test [1]; 50.3% in test [2]; 28.8% in test [3]; 22.5% in test [4]; 23.9% in test [5]; 15% in test [6]. Also, the figures for the growth in test [7] and in test [8] were -57.2% (active) and 24.8%, respectively.
`CCC(=O)c1cc([N+](=O)[O-])c(Br)s1`: the growth in test [1] was -46.2% (active); in test [2] it was 108%; in test [3], 96.9%; in test [4] it was 35.4%; in test [5], 62.6%; in test [6], 1.06% (active). The values for the growth in test [7] and in test [8] were 92.7% and 93.8%, respectively.
Turning to `CC(C)(C)c1ccc(CCO)cc1`, the growth in test [1] is 106%; in test [2], 86.1%; in test [3], 89%; in test [4] it was 114%; in test [5], 101%; in test [6] it was 99.7%. The growth was 95.2% in test [7] and 115% in test [8].
Take `CN(C)c1ccc(C(C#N)(c2ccccc2)c2ccc(N(C)C)cc2)cc1`: the growth in test [1] was 41.8%; in test [2] it was 72.9%; in test [3] it was 84.2%; in test [4], 43.3%; in test [5] it was 39.9%; in test [6] it was 30.8%. Besides, the growth was 51.2% in test [7] and 65.5% in test [8].
On to `O=C(c1ccccc1)C(Br)C(Br)c1ccccc1` (centres undefined), for which the growth in test [1] is 31%; in test [2], 101%; in test [3] it was 74.6%; in test [4] it was -76.9% (active); in test [5], 31.3%; in test [6] it was -95.7% (active). The growth in test [7] was 93.3%; in test [8], 55.1%.
`CC12CCC(O)CC1=CCC1C2CCC2(C)C3=NN=CC3CC12` (centres undefined): the growth in test [1] is 110%; in test [2] it was 124%; in test [3] it was 53%; in test [4], 103%; in test [5], 107%; in test [6] it was 108%. The growth is 107% in test [7] and 94.3% in test [8].
Regarding `CC(=O)OC1CC2CCC1(C)C2(C)C` (centres undefined), the growth was 99.2% in test [1]; 112% in test [2]; 96.4% in test [3]; 98.1% in test [4]; 103% in test [5]; 107% in test [6]. The growth was 108% in test [7] and 104% in test [8].
Regarding `OC(CSc1ccccc1)CN1CCN(c2ccc(Cl)cc2)CC1` (centres undefined), the growth in test [1] was 95.9%; in test [2] it was 102%; in test [3], 105%; in test [4] it was 105%; in test [5], 98%; in test [6] it was 90.2%. The growth was 95.3% in test [7] and 110% in test [8].
Regarding `Cc1cc(C(=O)c2ccc(Cl)cc2)ccc1O`, the growth is 97% in test [1]; 94.7% in test [2]; 95.6% in test [3]; 98% in test [4]; 108% in test [5]; 84.8% in test [6]. Besides, the results for the growth in test [7] and in test [8] were 102% and 103%, respectively.
On to `CN=C(N)N/N=C(\C)c1ccc2c(c1)Cc1ccccc1-2`, for which the growth was -65.4% (active) in test [1]; -6.1% (active) in test [2]; -73.1% (active) in test [3]; -88.9% (active) in test [4]; -99.3% (active) in test [5]; -100% (active) in test [6]. Besides, the growth in test [7] is -98.5% (active); in test [8], -79% (active).
For the molecule `Cc1ccc(/C=C2\CNC/C(=C\c3ccc(C)cc3)C2=O)cc1`, the growth in test [1] is 14%; in test [2] it was -72.2% (active); in test [3] it was -47.5% (active); in test [4], -44.1% (active); in test [5], 1.76% (active); in test [6], -60% (active). Besides, the growth in test [7] was -81.3% (active); in test [8], -78.6% (active).
Regarding `O=S(=O)(O)c1cnccn1`, the growth in test [1] was 78.6%; in test [2] it was 95.3%; in test [3], 105%; in test [4], 112%; in test [5], 98%; in test [6] it was 86.5%. Further, the growth in test [7] is 102%; in test [8], 98.9%.
As to `C=C(C(N)=O)C(N)C(=O)O` (centres undefined), the growth in test [1] was 106%; in test [2] it was 108%; in test [3], 123%; in test [4] it was 109%; in test [5], 102%; in test [6], 92.4%. Further, the growth in test [7] was 108%; in test [8] it was 95.9%.
With `CCCCCCCCCCCCCCCC[N+]1(C)CCCC1c1cccnc1` (centres undefined), the growth in test [1] was 45.2%; in test [2] it was -6.27% (active); in test [3], 63.9%; in test [4] it was 53.2%; in test [5] it was 41%; in test [6] it was 35%. Moreover, the growth is 19.8% in test [7] and 41.7% in test [8].
Turning to `O=C1C(=O)c2cccnc2-c2ncccc21`, the growth was -68.8% (active) in test [1]; -11.7% (active) in test [2]; -69.6% (active) in test [3]; -95.6% (active) in test [4]; -55.4% (active) in test [5]; -100% (active) in test [6]. The growth is 30.5% in test [7] and -47.2% (active) in test [8].
Turning to `CCCCCCCCCCCC(=O)OC(C)C(=O)NCCCC` (centres undefined), the growth was 97.9% in test [1]; 92.5% in test [2]; 112% in test [3]; 98.5% in test [4]; 94.7% in test [5]; 94.4% in test [6]. Besides, the growth in test [7] is 80.2%; in test [8], 105%.
For `CCCOS(=O)(=O)c1ccccc1`, the growth in test [1] was 109%; in test [2] it was 129%; in test [3] it was 101%; in test [4], 101%; in test [5], 111%; in test [6], 107%. In addition, the figures for the growth in test [7] and in test [8] were 102% and 103%, respectively.
For `O=C1c2ccccc2Cc2cccc(Cl)c21`, the growth in test [1] is 92.8%; in test [2] it was 93.3%; in test [3], 120%; in test [4], 112%; in test [5] it was 96.1%; in test [6], 97.4%. Further, the growth is 81% in test [7] and 106% in test [8].
